Only some compounds are listed: those with a hit (about 5.3% of all), similar ones and a draw of the others.
HCV inh: blocks hepatitis C virus; Huh7.5.1 HCVcc-Cre infection, luciferase reporter, 44 h; Potency, µM (titrated, usually from 41.8 µM), without a hit: at the highest dose activity change, negative = inhibition, most hits filed as inhibitors; 340,000 compounds, 3.4% hits; AID 651820; active = well fitted inhibition curve with a large enough effect; inconclusive = small, poorly fitted or top-dose-only effect, or another doubt; inactive = no such curve, though single readings can be large or run the other way
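Cells seeded at 1,000/well and cultured 4 h, then compounds added followed by HCVcc-Cre virus (~0.5 moi). After 44 h further culture, luciferase substrate was added, plates held 15 min at room temperature, and luminescence read for 15 sec.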
VACV Venus inh: vaccinia inhibition (Venus reporter); Vaccinia virus Venus reporter expression, fluorescence; Potency, µM (doses to about 36.5 µM), for inactives: at the top dose activity change, negative = inhibition, actives largely listed as inhibitors; 330,000 compounds, 0.46% hits; calls by dose curve; tested in A549 cells; note: nearly all actives have a fitted effect of over 30% in size
Marburg entry inh: Marburg virus entry inhibition. Marburg virus pseudotyped entry inhibition, cell reporter. Potency, µM (series often up to 37.8 µM), inactives show top-dose activity change, negative = inhibition, hits mostly inhibitors. 300,000 compounds, 1.8% hits. AID 540276; calls by dose curve; tested in HEK293 cells
LASV entry inh: blocks Lassa virus binding to or entry into cells | Lassa virus pseudotype entry inhibition, cell reporter | Potency, µM (doses to about 37.9 µM), without a hit: top-dose activity change, negative = inhibition, usual class: inhibitors | 300,000 compounds, 1.2% hits | AID 540256; calls by dose curve; tested in HEK293 cells; note: nearly all actives have a fitted effect of over 50% in size
VACV mCherry inh: inhibitors of vaccinia virus infection (mCherry reporter signal); Potency, µM (highest dose often 36.5 µM), without a hit: at the highest dose activity change, negative = inhibition, actives largely listed as inhibitors; 310,000 compounds, 0.63% hits; Vaccinia virus mCherry reporter infection, fluorescence; calls by dose curve; tested in A549 cells; note: nearly all actives have a fitted effect of over 35% in size
FMDV antiviral: blocks foot and mouth disease virus | AID 1159524 | FMDV antiviral cell-based qHTS | 410,000 compounds, 1.2% hits | Potency, µM (series often up to 57.9 µM), for the others: at the top dose activity change, negative = inhibition, most hits filed as inhibitors; calls by dose curve; tested in HEK293T cells; note: read-out not given here; nearly all actives have a fitted effect of over 45% in size
* hit, by the source's call; i = inactive; ? = inconclusive; · = no result shown; [ ] = another dose, or the depositor's remark. % is set by controls: 0 for no effect and ±100 for the full control effect; potency is the fitted concentration of half-maximal effect.

SMILES	HCV inh	VACV Venus inh	Marburg entry inh	LASV entry inh	VACV mCherry inh	FMDV antiviral
COc1ccc(N2CCN(c3ncnc4scc(-c5ccc(F)cc5)c34)CC2)cc1	?	-24%	?	-11%	i	28µM*
CC(NC(=O)c1ccc2ccccc2n1)c1ccc(S(N)(=O)=O)cc1 (centres undefined)	4%	-9%	7%[46.1 µM]	·	-5%	-3%
Cc1ccc(OCc2cc(C(=O)N(C)Cc3cnc4ccccn34)no2)cc1C	11µM*	-10%[7.34 µM]	·	·	-4%[7.34 µM]	?
Cc1ccc(S(=O)(=O)Nc2ccc(S(=O)(=O)Nc3cc(C)nc(C)n3)cc2)cc1	13%	-9%	·	·	i	84%
COc1cccc(-c2csc(N3CCN(C(=S)NCC(C)C)CC3)n2)c1	?	-17%	?	-16%[46.1 µM]	-27%	?
O=C(NC1CCCCCCC1)c1cc(COc2ccc3ncccc3c2)on1	?	-18%	-19%[46.1 µM]	?	-25%	3.5µM*
O=C(c1cn[nH]c1)N1CCc2c([nH]c3ccccc23)C1c1c(F)cccc1Cl (centres undefined)	4%	-15%	?	?	10µM*	-7%
O=S1(=O)CC(c2ccccc2)=NN=C(c2ccccc2)C1	·	-8%	·	·	-14%	-8%
COc1ccc(-c2coc3c(C(=O)Nc4cccc(C(C)=O)c4)cccc23)c(C)c1	·	-16%	·	·	-3%	0%
O=C(Nc1nccs1)c1ccc(COc2ccc(F)cc2)o1	?	·	3%	-1%	·	0%
CC(NC(=O)CN1C(=O)NC(Cc2ccccc2)(Cc2ccccc2)C1=O)C12CC3CC(CC(C3)C1)C2 (centres undefined)	-15%	?	?	?	10µM*	-4%
Cc1nc2ccc(S(=O)(=O)CCC(=O)Nc3ccc(F)cc3C)cc2s1	·	-6%	·	-3%[46.1 µM]	-9%	-25%
COc1ccc(-c2nn3c(=O)cc(CN4CCN(C(=O)c5ccc(C(C)(C)C)cc5)CC4)nc3s2)cc1	·	-10%	·	?	-11%	?
Cc1cc(NC(=O)CSc2nc3ccccc3c(=O)n2C(C)c2ccccc2)no1 (centres undefined)	?	-23%	3.2µM*	2.5µM*	·	-24%
COc1ccc(CCNC(=O)C2CC2)cc1OC	2%	-12%	-2%	1%	i	·
CC(C)(C)c1ccc(/C=C/C(=O)NC2=NCCS2)cc1	?	-29%	-27%	14µM*	·	-22%
Cc1cc(-c2ccc(C)c(S(=O)(=O)N3CCC(C)CC3)c2)on1	·	-18%	·	?	-19%	-19%
Cc1nnc(Nc2ccc(O)cc2)[nH]c1=O	14µM*	-4%	3%[46.1 µM]	6%	-13%	10%
Cc1sc2ncnc(N3CCC(C(=O)NNC(=O)c4ccccc4Cl)CC3)c2c1C	?	-20%	?	-2%	-16%	?
O=C(O)c1cc(/C=C/c2ccc(N3CCOCC3)cc2)nc2ccccc12	2%	-1%	?	?	i	10µM*
O=[N+]([O-])c1ccc(O)c(-c2cc(C(F)(F)F)nc(-c3ccccc3)n2)c1	1.4µM*	·	3%	·	·	?
CC(Oc1ccccc1)C(=O)Nc1ccc(S(=O)(=O)N2CCOCC2)cc1 (centres undefined)	2%	-3%	0%	18%	?	·
COc1ccc(Cc2ccccc2C(=O)O)cc1	5%	-18%	?	-5%[46.1 µM]	i	-2%
CCOc1cc(C(=O)CSc2nnc(CNc3ccc(Cl)cc3)o2)ccc1NC(=O)CC	11µM*	13µM*	?	?	?	?
CCN1C(=NCCc2cccnc2)NC(CCc2ccccc2)C(C(=O)OC)=C1C (centres undefined)	·	·	38%[14.2 µM]	·	·	·
COc1cccc2c1C(=O)c1c(O)c3c(c(O)c1C2=O)C[C@@](O)(C(=O)CO)C[C@@H]3O[C@H]1C[C@H](N)[C@@H](O)[C@H](C)O1	?	i	·	·	139%	-5%
CC(C)CN=c1cc(-c2ccccc2)oc2ccc(Cl)cc12	?	-25%	18µM*	?	·	11%
O=C(N/N=C(\c1ccccc1)c1ccccn1)c1ccccc1Cl	?	?	?	?	2.5µM*	?
CCOc1ccccc1C(=O)Nc1ccc(S(=O)(=O)N2CCOCC2)cc1	13µM*	?	?	?	·	-16%
Cc1ccc(Cl)cc1N(CC(=O)N1CCOCC1)S(C)(=O)=O	2%	·	·	·	·	4%

Screening results deposited in PubChem by National Center for Advancing Translational Sciences (NCATS).
